Measurements from the supplement of paper PMC6411743.
± gives the standard deviation of the averaged measurements. The full data set covers some 6,200 targets. This sample favours those with the largest changes.

Compound: Nc1ncnc2c1ncn2[C@@H]1O[C@H](COP(=O)(O)OP(=O)(O)NP(=O)(O)O)[C@@H](O)[C@H]1O [adenylyl imidodiphosphate]
Assay: NP40-soluble protein abundance relative to vehicle (solubility fold change) (ratio); higher = more soluble protein in presence of AMP-PNP
How it was run: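 Jurkat crude lysate (Dounce-homogenised) was treated with eight concentrations from 0.1 to 10 mM for 10 min at room temperature, then 3 min at 37 °C. It was solubilised with 0.8% NP40 and benzonase (60 min, 4 °C) and ultracentrifuged, and the supernatant was TMT-labelled for LC-MS/MS. Intensities were vsn-normalised, and the value is the fold change against the NP40-processed vehicle per replicate, from three independent experiments.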

Chain of UniProt Q16611 (Q16611 whole entry): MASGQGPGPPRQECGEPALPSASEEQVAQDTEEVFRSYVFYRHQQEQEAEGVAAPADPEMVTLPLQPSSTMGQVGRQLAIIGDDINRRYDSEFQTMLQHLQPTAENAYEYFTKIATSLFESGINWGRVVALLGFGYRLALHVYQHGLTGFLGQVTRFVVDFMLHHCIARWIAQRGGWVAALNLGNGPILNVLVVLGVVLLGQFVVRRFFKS
Chain of UniProt Q92804 (Q92804 whole entry): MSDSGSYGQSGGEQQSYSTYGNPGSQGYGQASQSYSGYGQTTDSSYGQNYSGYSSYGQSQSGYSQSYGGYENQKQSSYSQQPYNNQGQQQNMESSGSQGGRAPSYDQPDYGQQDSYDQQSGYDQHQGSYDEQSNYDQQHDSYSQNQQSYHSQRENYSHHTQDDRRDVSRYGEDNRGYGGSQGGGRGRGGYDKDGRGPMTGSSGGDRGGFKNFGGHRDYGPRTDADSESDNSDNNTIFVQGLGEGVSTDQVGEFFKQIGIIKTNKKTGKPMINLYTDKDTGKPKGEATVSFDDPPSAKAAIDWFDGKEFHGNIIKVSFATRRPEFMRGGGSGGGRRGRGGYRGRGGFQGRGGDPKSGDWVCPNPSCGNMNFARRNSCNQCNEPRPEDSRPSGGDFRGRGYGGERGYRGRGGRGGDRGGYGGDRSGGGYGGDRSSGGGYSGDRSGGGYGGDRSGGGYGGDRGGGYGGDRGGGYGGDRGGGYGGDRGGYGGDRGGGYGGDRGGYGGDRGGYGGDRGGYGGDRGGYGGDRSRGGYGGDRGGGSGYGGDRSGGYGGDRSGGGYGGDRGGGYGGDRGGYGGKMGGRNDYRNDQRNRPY
Chain of UniProt Q8NCL4 (Q8NCL4 whole entry): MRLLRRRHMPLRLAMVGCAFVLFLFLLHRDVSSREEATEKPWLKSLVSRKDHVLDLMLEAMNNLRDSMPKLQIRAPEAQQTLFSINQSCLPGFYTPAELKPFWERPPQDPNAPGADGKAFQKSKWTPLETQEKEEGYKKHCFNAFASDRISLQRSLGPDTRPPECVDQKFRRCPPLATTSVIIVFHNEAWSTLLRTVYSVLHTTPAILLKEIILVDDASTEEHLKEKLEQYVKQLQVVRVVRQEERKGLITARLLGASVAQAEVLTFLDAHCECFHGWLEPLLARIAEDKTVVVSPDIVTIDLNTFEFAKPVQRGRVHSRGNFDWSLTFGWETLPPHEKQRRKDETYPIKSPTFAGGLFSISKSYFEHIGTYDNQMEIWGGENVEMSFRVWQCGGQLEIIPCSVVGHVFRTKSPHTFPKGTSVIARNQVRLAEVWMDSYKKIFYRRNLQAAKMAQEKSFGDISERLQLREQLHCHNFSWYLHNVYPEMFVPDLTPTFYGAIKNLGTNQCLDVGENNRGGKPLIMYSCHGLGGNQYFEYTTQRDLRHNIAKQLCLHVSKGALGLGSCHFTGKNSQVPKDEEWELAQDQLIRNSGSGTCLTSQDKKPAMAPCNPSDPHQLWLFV
Chain of UniProt Q93073 (Q93073 whole entry): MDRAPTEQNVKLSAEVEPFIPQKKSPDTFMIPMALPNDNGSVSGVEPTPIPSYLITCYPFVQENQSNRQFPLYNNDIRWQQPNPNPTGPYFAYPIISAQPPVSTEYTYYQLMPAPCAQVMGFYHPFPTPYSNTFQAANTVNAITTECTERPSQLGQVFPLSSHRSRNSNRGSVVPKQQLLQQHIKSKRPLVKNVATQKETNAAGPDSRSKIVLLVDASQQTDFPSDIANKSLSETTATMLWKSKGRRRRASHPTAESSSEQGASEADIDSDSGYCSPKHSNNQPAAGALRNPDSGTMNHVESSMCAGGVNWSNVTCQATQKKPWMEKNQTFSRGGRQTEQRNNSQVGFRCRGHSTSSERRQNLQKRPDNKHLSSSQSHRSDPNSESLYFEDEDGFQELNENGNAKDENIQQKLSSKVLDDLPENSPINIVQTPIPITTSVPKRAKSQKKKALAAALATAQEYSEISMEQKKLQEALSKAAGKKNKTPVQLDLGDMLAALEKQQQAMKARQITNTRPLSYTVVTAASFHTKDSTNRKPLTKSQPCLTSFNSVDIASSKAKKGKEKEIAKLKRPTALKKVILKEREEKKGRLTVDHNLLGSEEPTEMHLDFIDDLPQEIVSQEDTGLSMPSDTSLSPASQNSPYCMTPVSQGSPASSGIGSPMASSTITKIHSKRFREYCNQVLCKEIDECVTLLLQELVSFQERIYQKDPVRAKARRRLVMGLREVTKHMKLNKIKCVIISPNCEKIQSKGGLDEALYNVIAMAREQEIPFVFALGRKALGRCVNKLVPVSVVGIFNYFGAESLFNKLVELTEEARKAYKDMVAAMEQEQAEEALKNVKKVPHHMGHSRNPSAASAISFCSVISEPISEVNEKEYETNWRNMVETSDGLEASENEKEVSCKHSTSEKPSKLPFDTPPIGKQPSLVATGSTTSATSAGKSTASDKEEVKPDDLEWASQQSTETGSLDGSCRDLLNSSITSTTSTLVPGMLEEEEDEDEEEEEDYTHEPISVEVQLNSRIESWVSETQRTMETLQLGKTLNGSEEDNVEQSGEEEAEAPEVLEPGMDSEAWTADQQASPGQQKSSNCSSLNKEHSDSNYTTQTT
Chain of UniProt Q13572 (Q13572 whole entry): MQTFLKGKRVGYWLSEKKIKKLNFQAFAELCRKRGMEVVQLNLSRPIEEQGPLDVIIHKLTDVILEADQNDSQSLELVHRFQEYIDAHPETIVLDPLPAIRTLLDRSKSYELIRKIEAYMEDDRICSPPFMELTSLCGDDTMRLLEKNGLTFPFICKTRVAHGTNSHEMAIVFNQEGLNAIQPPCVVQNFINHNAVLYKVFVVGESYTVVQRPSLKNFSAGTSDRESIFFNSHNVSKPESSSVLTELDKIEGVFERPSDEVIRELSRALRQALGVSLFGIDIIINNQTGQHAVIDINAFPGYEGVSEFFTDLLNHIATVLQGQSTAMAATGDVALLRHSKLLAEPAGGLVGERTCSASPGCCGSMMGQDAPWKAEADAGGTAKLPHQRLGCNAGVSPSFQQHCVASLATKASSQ
Chain of UniProt Q15233 (Q15233 whole entry): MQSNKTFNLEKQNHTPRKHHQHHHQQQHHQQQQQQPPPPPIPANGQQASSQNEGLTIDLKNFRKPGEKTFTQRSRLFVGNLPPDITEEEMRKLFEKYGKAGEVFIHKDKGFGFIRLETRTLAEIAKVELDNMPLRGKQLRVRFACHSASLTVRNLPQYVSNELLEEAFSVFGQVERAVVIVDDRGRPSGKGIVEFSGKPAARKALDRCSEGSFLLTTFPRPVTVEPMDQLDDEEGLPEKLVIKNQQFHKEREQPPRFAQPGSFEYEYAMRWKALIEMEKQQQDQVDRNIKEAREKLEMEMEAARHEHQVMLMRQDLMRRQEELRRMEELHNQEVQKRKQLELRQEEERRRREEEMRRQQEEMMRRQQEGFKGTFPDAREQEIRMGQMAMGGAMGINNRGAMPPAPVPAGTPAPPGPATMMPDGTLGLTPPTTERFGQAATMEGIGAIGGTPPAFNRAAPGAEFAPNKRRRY
Chain of UniProt Q5SSJ5 (Q5SSJ5 whole entry): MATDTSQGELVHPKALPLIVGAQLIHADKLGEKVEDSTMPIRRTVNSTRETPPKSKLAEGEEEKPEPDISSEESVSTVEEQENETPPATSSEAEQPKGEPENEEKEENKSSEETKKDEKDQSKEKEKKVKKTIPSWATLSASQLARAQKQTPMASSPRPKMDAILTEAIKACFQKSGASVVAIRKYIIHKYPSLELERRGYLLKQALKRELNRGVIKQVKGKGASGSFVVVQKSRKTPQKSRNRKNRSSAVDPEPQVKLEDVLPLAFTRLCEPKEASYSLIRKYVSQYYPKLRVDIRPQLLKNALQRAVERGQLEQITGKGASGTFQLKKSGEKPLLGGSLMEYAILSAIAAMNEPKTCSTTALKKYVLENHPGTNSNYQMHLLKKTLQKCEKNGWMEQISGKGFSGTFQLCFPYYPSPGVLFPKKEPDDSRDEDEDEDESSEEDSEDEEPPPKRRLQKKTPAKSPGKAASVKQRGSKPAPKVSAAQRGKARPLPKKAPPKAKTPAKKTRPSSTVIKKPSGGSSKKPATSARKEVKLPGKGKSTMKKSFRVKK
Chain of UniProt Q6UXH1 (Q6UXH1 whole entry): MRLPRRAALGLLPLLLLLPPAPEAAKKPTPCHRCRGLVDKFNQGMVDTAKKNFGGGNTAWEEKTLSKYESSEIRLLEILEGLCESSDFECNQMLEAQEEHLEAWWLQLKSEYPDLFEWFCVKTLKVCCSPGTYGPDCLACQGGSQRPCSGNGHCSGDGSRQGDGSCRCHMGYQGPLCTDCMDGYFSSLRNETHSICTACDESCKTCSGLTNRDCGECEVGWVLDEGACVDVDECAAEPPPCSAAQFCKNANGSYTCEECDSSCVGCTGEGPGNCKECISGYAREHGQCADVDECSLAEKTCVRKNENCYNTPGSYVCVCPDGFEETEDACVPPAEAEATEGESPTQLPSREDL
Chain of UniProt Q13541 (Q13541 whole entry): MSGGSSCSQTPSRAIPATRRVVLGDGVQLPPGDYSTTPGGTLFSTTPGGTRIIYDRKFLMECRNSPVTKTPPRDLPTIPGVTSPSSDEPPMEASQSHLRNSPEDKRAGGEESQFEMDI
Chain of UniProt Q7L5N7 (Q7L5N7 whole entry, one chain of several): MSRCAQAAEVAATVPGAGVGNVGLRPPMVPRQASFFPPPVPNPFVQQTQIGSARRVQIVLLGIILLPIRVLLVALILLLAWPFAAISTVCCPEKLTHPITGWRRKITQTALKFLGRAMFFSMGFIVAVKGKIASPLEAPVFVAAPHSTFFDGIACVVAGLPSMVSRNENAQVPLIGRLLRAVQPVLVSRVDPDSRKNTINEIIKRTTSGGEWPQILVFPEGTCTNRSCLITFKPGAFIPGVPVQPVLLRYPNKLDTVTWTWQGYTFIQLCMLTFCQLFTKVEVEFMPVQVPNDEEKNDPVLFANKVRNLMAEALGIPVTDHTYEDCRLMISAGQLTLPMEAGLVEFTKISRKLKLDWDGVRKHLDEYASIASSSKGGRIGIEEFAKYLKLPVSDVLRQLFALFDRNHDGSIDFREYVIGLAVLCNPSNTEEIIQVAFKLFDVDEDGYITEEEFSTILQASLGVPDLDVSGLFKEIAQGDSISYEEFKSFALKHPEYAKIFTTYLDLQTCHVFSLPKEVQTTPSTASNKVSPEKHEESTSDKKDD

Target	NP40-soluble protein abundance (concentration: 1mM)	NP40-soluble protein abundance (concentration: 2mM)	NP40-soluble protein abundance (concentration: 4mM)	NP40-soluble protein abundance (concentration: 6mM)	NP40-soluble protein abundance (concentration: 8mM)	NP40-soluble protein abundance (concentration: 10mM)
UniProt Q7L5Y1|Q7L5Y1-4|Q7L5Y1-5	0.992 ± 0.03	1 ± 0.016	1.007 ± 0.0081	0.99 ± 0.04	1.01 ± 0.013	0.996 ± 0.0075
UniProt Q86Y56	0.976 ± 0.045	0.931 ± 0.038	0.977 ± 0.037	1.01 ± 0.022	0.997 ± 0.055	0.991 ± 0.04
UniProt Q8NBP0|Q8NBP0-2	0.998 ± 0.019	0.97 ± 0.025	0.9847 ± 0.0052	0.984 ± 0.025	0.992 ± 0.032	0.991 ± 0.027
CAND1 (UniProt Q86VP6)	0.971 ± 0.024	0.947 ± 0.03	0.983 ± 0.035	1.01 ± 0.084	1.03 ± 0.044	0.992 ± 0.058
UniProt Q7Z2K8|Q7Z2K8-2	0.958 ± 0.012	0.913 ± 0.023	1.12 ± 0.049	1.1 ± 0.038	0.932 ± 0.057	0.932 ± 0.031
FAM117B (UniProt Q6P1L5)	0.99 ± 0.022	1.07 ± 0.04	1.01 ± 0.025	1.005 ± 0.01	0.9688 ± 0.0059	1.01 ± 0.022
UniProt Q5RI15|Q5RI15-2	1.12 ± 0.073	1.13 ± 0.1	1.05 ± 0.034	1.1 ± 0.044	1.05 ± 0.049	1.11 ± 0.04
UniProt Q8TAT6|Q8TAT6-2	0.955 ± 0.025	0.961 ± 0.022	0.968 ± 0.044	0.983 ± 0.015	0.991 ± 0.036	1.02 ± 0.025
UniProt Q15599|Q15599-2	1.01 ± 0.046	1.05 ± 0.042	1.04 ± 0.035	1.05 ± 0.038	1.04 ± 0.038	1.03 ± 0.045
LRRC59 (UniProt Q96AG4)	1.11 ± 0.048	1.32 ± 0.3	1.13 ± 0.089	1.15 ± 0.028	1.12 ± 0.052	1.19 ± 0.13
URB2 (UniProt Q14146)	0.971 ± 0.018	0.9722 ± 0.0054	0.988 ± 0.013	1.05 ± 0.018	1.07 ± 0.023	1.1 ± 0.055
UniProt Q8WZA0|Q8WZA0-2	0.969 ± 0.052	0.957 ± 0.0098	0.928 ± 0.059	0.912 ± 0.044	0.921 ± 0.034	0.859 ± 0.054
EIF3A (UniProt Q14152)	1.05 ± 0.029	1.08 ± 0.044	1.12 ± 0.087	1.19 ± 0.12	1.25 ± 0.12	1.38 ± 0.19
UniProt Q5T3F8|H3BLW6	1 ± 0.052	1.06 ± 0.1	1.01 ± 0.038	1.01 ± 0.019	0.985 ± 0.042	1.01 ± 0.049
ARFGAP1 (UniProt Q8N6T3)	1.02 ± 0.021	1.02 ± 0.023	1.02 ± 0.016	1.02 ± 0.023	0.993 ± 0.018	1.01 ± 0.038
UniProt Q460N5|Q460N5-1	1.02 ± 0.02	0.993 ± 0.046	1.04 ± 0.039	0.9762 ± 0.0066	1.01 ± 0.029	0.9765 ± 0.0028
UniProt Q92804|Q92804-2	1.07 ± 0.15	1.15 ± 0.031	1.19 ± 0.17	1.27 ± 0.21	1.32 ± 0.13	1.54 ± 0.23
NSDHL (UniProt Q15738)	0.968 ± 0.04	0.892 ± 0.058	0.93 ± 0.022	0.953 ± 0.045	0.964 ± 0.036	0.923 ± 0.028
GALNT6 (UniProt Q8NCL4)	1.005 ± 0.0084	0.9987 ± 0.0047	0.967 ± 0.011	1 ± 0.024	0.9866 ± 0.0025	1 ± 0.015
UniProt Q86VP1-2|Q86VP1-4|B8ZZD4	0.977 ± 0.039	1.01 ± 0.026	0.963 ± 0.024	0.935 ± 0.038	0.925 ± 0.033	0.936 ± 0.031

Target	NP40-soluble protein abundance (concentration: 1mM)	NP40-soluble protein abundance (concentration: 2mM)	NP40-soluble protein abundance (concentration: 4mM)	NP40-soluble protein abundance (concentration: 6mM)	NP40-soluble protein abundance (concentration: 8mM)	NP40-soluble protein abundance (concentration: 10mM)
GTF3C6 (UniProt Q969F1)	1.04 ± 0.045	1.07 ± 0.042	1.04 ± 0.032	0.984 ± 0.018	0.99 ± 0.047	1.01 ± 0.035
EIF4EBP1 (UniProt Q13541)	0.949 ± 0.016	1.032 ± 0.008	0.998 ± 0.1	0.9563 ± 0.0018	0.961 ± 0.059	0.96 ± 0.047
UniProt Q92793|Q92793-2	1.05 ± 0.037	1.05 ± 0.028	1.01 ± 0.035	1.01 ± 0.04	1.02 ± 0.015	1.05 ± 0.02
UniProt Q7L5N7|A0A087X0A3|Q7L5N7-2	0.987 ± 0.031	0.966 ± 0.051	0.979 ± 0.037	0.99 ± 0.035	0.985 ± 0.028	1.01 ± 0.036
UniProt Q5EBL8|Q5EBL8-2	1 ± 0.011	1.02 ± 0.023	0.9905 ± 0.0052	1 ± 0.025	1.02 ± 0.03	1.017 ± 0.0054
ITPK1 (UniProt Q13572)	1.019 ± 0.0014	1.035 ± 0.0039	1.01 ± 0.014	0.992 ± 0.025	1.02 ± 0.04	0.9738 ± 0.0084
HP1BP3 (UniProt Q5SSJ5)	0.963 ± 0.042	1.06 ± 0.063	1.03 ± 0.065	1.16 ± 0.017	1.18 ± 0.069	1.39 ± 0.15
EMG1 (UniProt Q92979)	1.01 ± 0.03	1 ± 0.014	1.12 ± 0.087	1.19 ± 0.071	1.24 ± 0.096	1.26 ± 0.1
IQGAP2 (UniProt Q13576)	0.956 ± 0.027	0.935 ± 0.022	0.94 ± 0.051	0.944 ± 0.029	0.926 ± 0.039	0.932 ± 0.038
UniProt Q15365	1.031 ± 0.0057	1.04 ± 0.038	1.04 ± 0.033	1 ± 0.02	1.01 ± 0.014	1.01 ± 0.03
UniProt Q969T7|Q969T7-2	0.981 ± 0.054	0.95 ± 0.043	0.999 ± 0.029	0.966 ± 0.025	0.96 ± 0.042	0.963 ± 0.046
DHX38 (UniProt Q92620)	1.016 ± 0.0095	1.03 ± 0.037	1.03 ± 0.012	1.01 ± 0.055	1.04 ± 0.034	1.03 ± 0.023
UniProt Q6ZRI6|Q6ZRI6-2|H3BMJ2	0.9914 ± 0.0011	1.01 ± 0.044	1.01 ± 0.018	0.992 ± 0.029	1 ± 0.018	0.99766 ± 5.3e-05
CLYBL (UniProt Q8N0X4)	1.01 ± 0.016	0.978 ± 0.013	1 ± 0.02	0.982 ± 0.043	0.9692 ± 0.0037	0.9819 ± 0.0062
PCGF5 (UniProt Q86SE9)	1.01 ± 0.043	1.01 ± 0.029	1.01 ± 0.065	0.967 ± 0.054	0.974 ± 0.039	0.945 ± 0.036
FAM91A1 (UniProt Q658Y4)	0.958 ± 0.033	0.915 ± 0.068	0.961 ± 0.031	0.99 ± 0.041	1.01 ± 0.034	0.975 ± 0.054
POLA2 (UniProt Q14181)	0.994 ± 0.014	0.974 ± 0.028	1 ± 0.044	1.04 ± 0.03	1.02 ± 0.021	1.03 ± 0.025
ABHD11 (UniProt Q8NFV4)	1.02 ± 0.035	1.046 ± 0.0096	1.04 ± 0.023	0.995 ± 0.028	1 ± 0.02	1.01 ± 0.048
UniProt Q86W42|Q86W42-2	1.17 ± 0.087	1.25 ± 0.065	1.36 ± 0.11	1.49 ± 0.1	1.65 ± 0.18	1.67 ± 0.27
UniProt Q5FWF5	1.01 ± 0.012	1.012 ± 0.0086	1 ± 0.026	1.04 ± 0.035	1.029 ± 7.1e-05	1.06 ± 0.023

Target	NP40-soluble protein abundance (concentration: 1mM)	NP40-soluble protein abundance (concentration: 2mM)	NP40-soluble protein abundance (concentration: 4mM)	NP40-soluble protein abundance (concentration: 6mM)	NP40-soluble protein abundance (concentration: 8mM)	NP40-soluble protein abundance (concentration: 10mM)
UniProt Q16698-2|Q16698	1.06 ± 0.085	1.11 ± 0.058	1.19 ± 0.08	1.21 ± 0.014	1.26 ± 0.041	1.25 ± 0.02
UniProt Q93073|Q93073-2	0.997 ± 0.026	1.01 ± 0.046	0.978 ± 0.039	0.996 ± 0.013	0.972 ± 0.024	0.971 ± 0.027
UniProt Q14677|Q14677-2|Q14677-3	0.999 ± 0.026	1.03 ± 0.069	0.983 ± 0.052	1 ± 0.026	0.974 ± 0.03	1.03 ± 0.043
FIG4 (UniProt Q92562)	1 ± 0.022	1.04 ± 0.024	1.06 ± 0.04	1.02 ± 0.024	0.9942 ± 0.0076	0.9926 ± 0.0034
CCDC6 (UniProt Q16204)	0.993 ± 0.023	1.06 ± 0.037	0.979 ± 0.041	0.957 ± 0.024	0.9475 ± 0.0034	0.916 ± 0.027
EPM2AIP1 (UniProt Q7L775)	0.961 ± 0.015	0.94 ± 0.032	0.96 ± 0.025	0.947 ± 0.028	0.9617 ± 0.0055	0.958 ± 0.041
UniProt Q684P5-2|Q684P5-3|Q684P5	1 ± 0.035	1 ± 0.024	0.997 ± 0.051	0.977 ± 0.029	0.963 ± 0.048	0.968 ± 0.026
ANKRD13A (UniProt Q8IZ07)	0.985 ± 0.017	0.981 ± 0.013	1.04 ± 0.029	1.06 ± 0.061	1.04 ± 0.03	1.08 ± 0.047
UniProt Q16611|Q16611-2	0.994 ± 0.035	0.952 ± 0.016	0.985 ± 0.043	0.96 ± 0.023	0.974 ± 0.032	0.932 ± 0.026
UniProt Q16666|Q16666-2	1.06 ± 0.052	1.11 ± 0.023	1.22 ± 0.069	1.43 ± 0.14	1.49 ± 0.14	1.53 ± 0.19
TRAPPC5 (UniProt Q8IUR0)	0.946 ± 0.055	0.933 ± 0.043	0.959 ± 0.073	1.187 ± 0.002	1.18 ± 0.043	1.12 ± 0.13
PLA2G15 (UniProt Q8NCC3)	0.991 ± 0.013	0.975 ± 0.013	1.02 ± 0.03	0.986 ± 0.029	0.9922 ± 0.0084	0.979 ± 0.021
UniProt Q15006	0.984 ± 0.018	0.9532 ± 0.0062	0.975 ± 0.044	0.989 ± 0.049	1.02 ± 0.028	1.02 ± 0.013
UniProt Q8IWI9|Q8IWI9-3|Q8IWI9-4	1.02 ± 0.023	1.01 ± 0.021	1.01 ± 0.047	0.953 ± 0.014	0.924 ± 0.029	0.944 ± 0.046
SF3A1 (UniProt Q15459)	1.02 ± 0.022	1.05 ± 0.05	1.02 ± 0.014	1.07 ± 0.031	1.07 ± 0.017	1.09 ± 0.031
NONO (UniProt Q15233)	1.09 ± 0.048	1.17 ± 0.064	1.22 ± 0.056	1.39 ± 0.12	1.45 ± 0.15	1.56 ± 0.18
UniProt Q6UXH1|Q6UXH1-4|Q6UXH1-5|Q6UXH1-6	1.01 ± 0.032	1.07 ± 0.056	1.01 ± 0.029	0.964 ± 0.019	0.956 ± 0.045	1.01 ± 0.029
UniProt Q8N5M4|E9PKV8	0.932 ± 0.054	0.94 ± 0.03	0.91 ± 0.032	0.984 ± 0.064	0.961 ± 0.055	0.938 ± 0.071
UniProt Q8N4N3|Q8N4N3-2	1 ± 0.013	0.996 ± 0.019	0.981 ± 0.027	0.96 ± 0.019	0.981 ± 0.027	0.959 ± 0.017
PRPF8 (UniProt Q6P2Q9)	0.989 ± 0.039	0.892 ± 0.15	0.979 ± 0.085	0.966 ± 0.098	1.05 ± 0.13	1.02 ± 0.16
